# PubChem BioAssay (EPA / NIEHS)
# The source made the active and inactive calls. Rule for the calls: active = hit-call score of the fitted dose curve at least 0.9, where 1 is the maximum; inactive = score below 0.9.
# Assay: APR_HepG2_NuclearSize_72hr: Apredica 72-hour HepG2 Assay for Nuclear Size (AID 2282925)
# Conditions: high-content imaging, actives raise or lower the signal
# Summary of the method: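 HepG2 cells dosed 72 h at 0.39–200 uM (10 concentrations, duplicate) in 0.5% v/v DMSO final. Fixed, Hoechst 33342-stained nuclei imaged; nuclear diameter measured by automated image analysis. Bidirectional fit versus DMSO.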
SMILES,outcome,AC50
CCCCC(CC)COC(=O)CCCCC(=O)OCc1ccccc1 (centres undefined),inactive,
Cc1oc(-c2ccccc2)nc1CCOc1ccc(C[C@H](Nc2ccccc2C(=O)c2ccccc2)C(=O)O)cc1,inactive,
CN1CCC[C@H]1c1cccnc1,inactive,
COCC(C)OCC(C)O (centres undefined),inactive,
CN1CCN(c2ccccc2/C=C2\SCCN(c3ccc(Cl)c(Cl)c3)C2=O)CC1,,5.01 µM (active)
CC(C)(C)CC(C)(C)c1ccc(O)c(-n2nc3ccccc3n2)c1,,80.4 µM (active)
C[C@@H]1C[C@H]2[C@@H]3CCC4=CC(=O)C=C[C@]4(C)[C@@]3(F)[C@@H](O)C[C@]2(C)[C@@]1(O)C(=O)COP(=O)(O)O,,1.84 µM (active)
CCc1nn(C2CCCCC2)c2cc(C3(C#N)CCC(C(=O)O)CC3)ccc12 (centres undefined),inactive,
N#C[C@@H]1CC(F)(F)CN1C(=O)CNC1CC2CCC(C1)N2c1ncccn1 (some centres undefined),inactive,
CCCCCCCCC(=O)O,inactive,
NC(=O)N(O)[C@@H]1C=C[C@H](Oc2cccc(Oc3ccc(F)cc3)c2)C1,inactive,
CC(=O)CC(C)(C)O,inactive,
CC(=O)NC1(c2cccc(F)c2)CCN(CC[C@@]2(c3ccc(Cl)c(Cl)c3)CN(c3ccccc3)C(=O)CO2)CC1,inactive,
CCCCCCCCCCCCc1ccccc1S(=O)(=O)O,inactive,
Cc1cc(CCN2CCN(c3nsc4ccccc34)CC2)cc2c1NC(=O)CC2(C)C,inactive,
CCCCCCC(=O)O,inactive,
OC1CCC(C2CCCCC2)CC1 (centres undefined),inactive,
O=[N+]([O-])c1ccc(O)cc1,inactive,
CC(C)(C)c1cccc(C(C)(C)C)c1O,inactive,
